# From PubChem BioAssay (NCI)
# About 83,000 compounds went through this panel and 20% of them were active in at least one assay; those are over-represented in the sample as a whole.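 Values shown are percent growth following 48 h exposure of cells in 96-well plates to a single concentration of compound; below 10 was considered active.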 A number with no mark means an inactive call. Activity calls are given as the source filed them.
# Test system: HL-60(TB) leukemia
# Assay: NCI-60 one-dose screen, 48 h (100 = growth as untreated, 0 = no growth, -100 = all killed)
# Conditions: 10 µM unless noted
row,Structure (SMILES),growth
1,CC(C)CCc1nc2ccc(NCc3ccc(OCCN4CCC(C)CC4)cc3)cc2[nH]1,84.8%
2,C=C(C)[C@@H]1CC[C@]2(C(=O)NC3CCCCC3)CC[C@]3(C)[C@H](CC[C@@H]4[C@@]5(C)CCC(=O)C(C)(C)[C@@H]5CC[C@]43C)[C@@H]12,76.6%
3,COc1cccc2c1C(=O)c1c(O)c3c(c(O)c1C2=O)C[C@@](O)(C(=O)CO)C[C@@H]3OC1C[C@H](N)[C@H](O)[C@H](C)O1 (stereo not given in full),-26.7% (active)
4,Cn1c(=O)[nH]c(=O)c2nc3c(nc21)-c1ccccc1C3=O,101%
5,COC(/C=C/c1ccc([N+](=O)[O-])cc1)OC,42%
6,COc1cc(-c2cc3cnccc3c3nc(N)c4ccncc4c23)cc(OC)c1OC,40.4%
7,C[C@@H]1CC[C@@]2(OC1)O[C@H]1C[C@H]3[C@@H]4CC=C5C[C@@H](O[C@@H]6O[C@H](CO)[C@@H](O[C@@H]7O[C@@H](CO)[C@H](O)[C@H]7O)[C@H](O)[C@H]6O[C@@H]6O[C@@H](C)[C@H](O)[C@@H](O)[C@H]6O)CC[C@]5(C)[C@H]4CC[C@]3(C)[C@H]1[C@@H]2C,-84.1% (active)
8,C=C(CN1CC=CCC1)[C@@H]1CC[C@]2(CO)CC[C@]3(C)[C@H](CC[C@@H]4[C@@]5(C)CC[C@H](O)C(C)(C)[C@@H]5CC[C@]43C)[C@@H]12,99.9%
9,CCOc1ccc(Cc2nccc3cc(OCC)c(OCC)cc23)cc1OCC,10.5%
10,COc1ccc(N2C(=O)C3c4[nH]c5ccc(OCc6ccccc6)cc5c4C4CCC(C(C)C)CC4C3C2=O)cc1 (stereo not given),68.9%
11,Cc1cc(C(O)(c2ccc(Nc3ccccc3)cc2)c2ccc(Nc3ccc(S(=O)(=O)O)cc3)cc2)ccc1N (stereo not given),-7.9% (active)
12,Cc1cccc(N2CCN(C(=S)c3ccc4c(c3)OCO4)CC2)c1,-20% (active)
13,CC/C=C\C/C=C\C[C@H](O)C/C=C1/C(=O)C=C[C@@H]1C/C=C\CCCC(=O)O,32.6%
14,O=C(O)CN1C(=O)C=CC1=O,96.9%
15,COc1cc(CO)cc2cc3ccccc3nc12,101%
16,CN1CCN(C)c2cncc(Br)c2C1=O,96.4%
17,Cc1nn(-c2ccc(F)cc2)c2ncnc(Oc3ccc(NC(=O)Nc4ccc(Cl)c(C(F)(F)F)c4)cc3)c12,99%
18,CC(C)c1ccc(/C=N/Nc2nc3ccccc3s2)cc1,98%
19,Cc1[nH]nc2ccc3nc(-c4ccc5[nH]ncc5c4)c4c(c3c12)CCCC4,-15.5% (active)
20,Cn1cc(-c2nnc(-c3cn(C)c4ncccc34)o2)c2ccccc21,12.5%
21,CN(C)Cc1cc(C(C)(C)CC(C)(C)C)ccc1O,94.4%
22,CC1SC(c2ccc(OCc3ccccc3)cc2)N(NC(=O)C(O)(c2ccccc2)c2ccccc2)C1=O (stereo not given),14.5%
23,COc1ccc(-c2cc(-c3cccnc3)nc3sc4c(=O)[nH]c(-c5ccc(Cl)cc5)nc4c23)cc1OC,90.3%
24,O=C(O)C(C(=O)O)c1cccc2ccccc12,98.6%
25,O=C(/C=C/c1ccco1)c1cccc(Nc2nc(Nc3ccccc3)nc(Nc3ccccc3)n2)c1,91.1%
